Source: the supplement of paper PMC13380429

Assays:
[1] = tested on: Vero E6 infected with SARS-CoV-2; experiment: morphology score (similarity to uninfected cells); higher = more like uninfected cells; settings: 24 h
[2] = tested on: Vero E6 infected with SARS-CoV-2; experiment: SARS-CoV-2 infection rate relative to infected DMSO; higher = more infection, active = 60 or less; settings: 24 h

## O=C(Nc1ccc(C(F)(F)F)cn1)N1CCN(c2ncccc2C(F)(F)F)CC1 (10 µM)
[1]
  morphology score: 0.0927
[2]
  SARS-CoV-2 infection rate: 93.5% (inactive)

## Cc1cc2sc(NC(=O)Cc3ccccc3)nc2cc1Cl (10 µM)
[1]
  morphology score: 0.407
[2]
  SARS-CoV-2 infection rate: 76.5% (inactive)

## CS(=O)(=O)Nc1ccc([N+](=O)[O-])cc1Oc1ccccc1 [nimesulide] (10 µM)
[1]
  morphology score: 0.0266
[2]
  SARS-CoV-2 infection rate: 105% (inactive)

## COc1cc(Cc2cnc(N)nc2N)cc(OC)c1OC [trimethoprim] (10 µM)
[1]
  morphology score: -0.0548
[2]
  SARS-CoV-2 infection rate: 98.5% (inactive)

## Cc1cc(C)c(N)c(C#Cc2cccc(F)c2)n1 (10 µM)
[1]
  morphology score: 0.221
[2]
  SARS-CoV-2 infection rate: 97.5% (inactive)

## O[C@H]1[C@H](O)[C@@H](O)CN2CC[C@H](O)[C@H]12 [castanospermine] (10 µM)
[1]
  morphology score: -0.18
[2]
  SARS-CoV-2 infection rate: 112% (inactive)

## CC1(C)S[C@@H]2[C@H](NC(=O)COc3ccccc3)C(=O)N2[C@H]1C(=O)O [penicillin-v-potassium] (10 µM)
[1]
  morphology score: -0.0155
[2]
  SARS-CoV-2 infection rate: 116% (inactive)

## O=C1CCCN1CC#CCN1CCCC1 [oxotremorine-sesquifumarate] (10 µM)
[1]
  morphology score: 0.062
[2]
  SARS-CoV-2 infection rate: 100% (inactive)

## O=C1O[C@H]([C@@H](O)CO)C([O-])=C1O.[Na+] [sodium-ascorbate] (10 µM)
[1]
  morphology score: 0.159
[2]
  SARS-CoV-2 infection rate: 95.5% (inactive)

## O=C(O)C1=CCCN(CCON=C(c2ccccc2)c2ccccc2)C1 (10 µM)
[1]
  morphology score: 0.0245
[2]
  SARS-CoV-2 infection rate: 95% (inactive)

## C/C=C(/C)C(=O)O[C@H]1C(C)=C[C@]23C(=O)[C@@H](C=C(CO)[C@@H](O)[C@]12O)[C@H]1[C@@H](C[C@H]3C)C1(C)C [ingenol-mebutate] (0.833333 µM)
[1]
  morphology score: -0.298
[2]
  SARS-CoV-2 infection rate: 95% (inactive)

## C[C@H](CCC(=O)NCCS(=O)(=O)O)[C@H]1CC[C@H]2[C@@H]3[C@@H](O)C[C@@H]4C[C@H](O)CC[C@]4(C)[C@H]3CC[C@]12C [ursodeoxycholyltaurine] (10 µM)
[1]
  morphology score: 0.0842
[2]
  SARS-CoV-2 infection rate: 102% (inactive)

## CN1C[C@H](CNC(=O)OCc2ccccc2)C[C@@H]2c3cccc4c3c(cn4C)C[C@H]21 [metergoline] (10 µM)
[1]
  morphology score: 0.164
[2]
  SARS-CoV-2 infection rate: 97.5% (inactive)

## O=C(CCBr)N1CC[N+]2(CC1)CC[N+]1(CCN(C(=O)CCBr)CC1)CC2 [spirobromin] (10 µM)
[1]
  morphology score: -0.0585
[2]
  SARS-CoV-2 infection rate: 112% (inactive)
